Tests used:
Test in all cases: DAPPL (digital affinity profiling via proximity ligation, sequencing); 10 mM Tris-HCl pH 7.5, 50 mM NaCl, 1 mM DTT, 4% glycerol, room temperature, 30 min; GST-TFs on glutathione beads, 16-mer random dsDNA library, 0.1% formaldehyde crosslink after washing; high values mean tight binding
FLI1 = biological target: T1, FLI1 (Homo sapiens, UniProt Q01543 1-452); details: protein: recombinant; tags: N-terminal GST; dsDNA, one strand shown
T1 sequence: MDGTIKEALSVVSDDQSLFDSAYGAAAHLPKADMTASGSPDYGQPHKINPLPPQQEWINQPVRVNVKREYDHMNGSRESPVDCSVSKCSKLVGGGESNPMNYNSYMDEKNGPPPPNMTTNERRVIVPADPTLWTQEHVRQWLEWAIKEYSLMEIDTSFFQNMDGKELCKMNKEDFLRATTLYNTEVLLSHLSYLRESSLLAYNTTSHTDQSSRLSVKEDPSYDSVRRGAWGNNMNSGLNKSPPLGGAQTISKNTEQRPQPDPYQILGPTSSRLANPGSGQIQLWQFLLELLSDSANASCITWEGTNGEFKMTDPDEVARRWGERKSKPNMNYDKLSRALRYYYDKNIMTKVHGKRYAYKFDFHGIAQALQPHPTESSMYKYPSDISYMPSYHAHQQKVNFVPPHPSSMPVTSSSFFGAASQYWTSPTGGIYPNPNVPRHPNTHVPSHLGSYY
Summary of the method: (§1)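 Each value of binding signal is a hexamer's read frequency for a factor divided by the same hexamer's frequency in the tag-only sample. Barcoded, bead-captured GST fusions of human transcription factors made in yeast were pooled with that sample and incubated with 200 nmole of a random double-stranded 16-mer DNA library in Tris/NaCl/DTT/glycerol buffer at room temperature for 30 min. Washing, 0.1% formaldehyde crosslinking, proximity ligation, PCR and Illumina NextSeq500 sequencing followed.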

ELK1 = biological target: T2, ELK1 (Homo sapiens, UniProt P19419 1-428); details: protein: recombinant; tags: N-terminal GST; dsDNA, one strand shown
T2 sequence: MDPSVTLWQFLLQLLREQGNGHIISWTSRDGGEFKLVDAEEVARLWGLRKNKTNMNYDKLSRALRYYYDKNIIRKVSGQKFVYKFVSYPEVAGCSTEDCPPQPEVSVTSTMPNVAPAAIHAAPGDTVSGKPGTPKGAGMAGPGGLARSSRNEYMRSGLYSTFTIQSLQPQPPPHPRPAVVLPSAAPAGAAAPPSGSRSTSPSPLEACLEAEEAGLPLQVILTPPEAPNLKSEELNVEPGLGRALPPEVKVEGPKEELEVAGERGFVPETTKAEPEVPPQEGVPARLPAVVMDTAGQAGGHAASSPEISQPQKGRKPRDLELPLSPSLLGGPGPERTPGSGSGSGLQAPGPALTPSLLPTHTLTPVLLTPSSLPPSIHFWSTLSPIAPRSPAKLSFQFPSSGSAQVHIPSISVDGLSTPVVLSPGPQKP
Summary of the method: as §1

GABPA = biological target: T3, GABPA (Homo sapiens, UniProt Q06546 1-454); details: protein: recombinant; tags: N-terminal GST; dsDNA, one strand shown
T3 sequence: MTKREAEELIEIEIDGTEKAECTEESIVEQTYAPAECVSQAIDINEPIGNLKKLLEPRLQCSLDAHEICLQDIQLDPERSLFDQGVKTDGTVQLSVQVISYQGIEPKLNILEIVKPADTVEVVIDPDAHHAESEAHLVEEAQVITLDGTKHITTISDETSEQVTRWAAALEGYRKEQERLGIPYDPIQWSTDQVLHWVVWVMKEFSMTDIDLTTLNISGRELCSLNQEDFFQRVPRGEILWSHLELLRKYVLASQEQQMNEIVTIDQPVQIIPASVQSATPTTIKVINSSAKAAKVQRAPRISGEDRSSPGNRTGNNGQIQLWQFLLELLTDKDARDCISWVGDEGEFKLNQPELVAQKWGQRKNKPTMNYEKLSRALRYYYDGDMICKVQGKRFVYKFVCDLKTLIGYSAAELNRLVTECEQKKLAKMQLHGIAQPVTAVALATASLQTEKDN
Summary of the method: as §1

ERG = biological target: T4, ERG (Homo sapiens, UniProt P11308 1-479); details: protein: recombinant; tags: N-terminal GST; dsDNA, one strand shown
T4 sequence: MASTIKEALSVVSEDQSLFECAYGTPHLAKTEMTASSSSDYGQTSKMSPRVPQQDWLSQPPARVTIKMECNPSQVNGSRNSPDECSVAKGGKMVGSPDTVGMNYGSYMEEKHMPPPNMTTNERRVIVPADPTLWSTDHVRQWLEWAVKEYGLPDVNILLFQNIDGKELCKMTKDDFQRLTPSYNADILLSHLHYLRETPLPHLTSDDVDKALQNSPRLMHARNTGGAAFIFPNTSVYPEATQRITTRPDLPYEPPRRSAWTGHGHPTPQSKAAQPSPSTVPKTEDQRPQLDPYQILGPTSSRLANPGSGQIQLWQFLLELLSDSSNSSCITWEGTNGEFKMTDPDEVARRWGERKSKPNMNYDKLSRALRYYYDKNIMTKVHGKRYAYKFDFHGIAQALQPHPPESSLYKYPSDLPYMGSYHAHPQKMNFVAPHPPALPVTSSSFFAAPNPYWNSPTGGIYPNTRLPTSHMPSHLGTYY
Summary of the method: as §1

ELF1 = ELF1 (Homo sapiens, UniProt P32519 1-619); details: protein: recombinant; tags: N-terminal GST; dsDNA, one strand shown
Summary of the method: as §1

EHF = biological target: T5, EHF (Homo sapiens, UniProt Q9NZC4 1-300); details: protein: recombinant; tags: N-terminal GST; dsDNA, one strand shown
T5 sequence: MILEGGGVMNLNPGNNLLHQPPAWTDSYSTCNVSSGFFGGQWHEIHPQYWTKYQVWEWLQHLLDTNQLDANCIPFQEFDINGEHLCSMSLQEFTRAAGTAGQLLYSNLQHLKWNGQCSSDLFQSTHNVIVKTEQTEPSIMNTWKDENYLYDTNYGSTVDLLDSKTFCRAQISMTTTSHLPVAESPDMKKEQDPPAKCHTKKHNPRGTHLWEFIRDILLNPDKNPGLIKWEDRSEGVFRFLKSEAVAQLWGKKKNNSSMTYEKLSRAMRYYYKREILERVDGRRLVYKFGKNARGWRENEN
Summary of the method: as §1

SPI1 = SPI1 (Homo sapiens, UniProt P17947 1-270); details: protein: recombinant; tags: N-terminal GST; dsDNA, one strand shown
Summary of the method: as §1

SPIB = SPIB (Homo sapiens, UniProt Q01892 1-262); details: protein: recombinant; tags: N-terminal GST; dsDNA, one strand shown
Summary of the method: as §1

ELK3 = biological target: T6, ELK3 (Homo sapiens, UniProt P41970 1-407); details: protein: recombinant; tags: N-terminal GST; dsDNA, one strand shown
T6 sequence: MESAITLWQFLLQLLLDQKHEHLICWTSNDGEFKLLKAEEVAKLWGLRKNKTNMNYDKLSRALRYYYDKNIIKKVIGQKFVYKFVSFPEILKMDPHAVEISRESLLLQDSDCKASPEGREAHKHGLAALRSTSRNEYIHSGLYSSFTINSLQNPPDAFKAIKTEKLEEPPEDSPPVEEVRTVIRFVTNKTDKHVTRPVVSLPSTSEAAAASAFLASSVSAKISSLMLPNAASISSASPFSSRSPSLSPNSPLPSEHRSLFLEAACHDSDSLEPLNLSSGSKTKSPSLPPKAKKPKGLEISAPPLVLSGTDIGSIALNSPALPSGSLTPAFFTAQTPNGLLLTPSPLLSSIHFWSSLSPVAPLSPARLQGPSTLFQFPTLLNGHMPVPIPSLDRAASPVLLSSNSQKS
Summary of the method: as §1

FEV = biological target: T7, FEV (Homo sapiens, UniProt Q99581 1-238); details: protein: recombinant; tags: N-terminal GST; dsDNA, one strand shown
T7 sequence: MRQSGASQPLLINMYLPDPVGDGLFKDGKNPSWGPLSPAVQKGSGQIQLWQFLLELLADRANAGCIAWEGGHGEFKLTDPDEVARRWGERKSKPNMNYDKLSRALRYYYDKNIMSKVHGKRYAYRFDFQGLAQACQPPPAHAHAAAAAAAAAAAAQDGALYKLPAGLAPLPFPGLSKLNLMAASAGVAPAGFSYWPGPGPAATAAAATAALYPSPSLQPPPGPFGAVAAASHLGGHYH
Summary of the method: as §1

ETV5 = ETV5 (Homo sapiens, UniProt P41161 1-510); details: protein: recombinant; tags: N-terminal GST; dsDNA, one strand shown
Summary of the method: as §1

HSF1 = HSF1 (Homo sapiens, UniProt Q00613 1-529); details: protein: recombinant; tags: N-terminal GST; chain copies: 3; dsDNA, one strand shown
Summary of the method: as §1

SPIC = biological target: T8, SPIC (Homo sapiens, UniProt Q8N5J4 1-248); details: protein: recombinant; tags: N-terminal GST; dsDNA, one strand shown
T8 sequence: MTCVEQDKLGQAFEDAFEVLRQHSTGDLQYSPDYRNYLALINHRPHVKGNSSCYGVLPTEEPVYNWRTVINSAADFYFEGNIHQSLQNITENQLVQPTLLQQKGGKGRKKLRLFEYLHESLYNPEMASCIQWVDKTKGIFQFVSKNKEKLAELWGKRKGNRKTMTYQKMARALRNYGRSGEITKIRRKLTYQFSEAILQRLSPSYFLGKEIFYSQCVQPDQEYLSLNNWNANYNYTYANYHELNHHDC
Summary of the method: as §1

ELF4 = ELF4 (Homo sapiens, UniProt Q99607 1-663); details: protein: recombinant; tags: N-terminal GST; dsDNA, one strand shown
Summary of the method: as §1

ELK4 = biological target: T9, ELK4 (Homo sapiens, UniProt P28324-2 1-405); details: protein: recombinant; tags: N-terminal GST; dsDNA, one strand shown
T9 sequence: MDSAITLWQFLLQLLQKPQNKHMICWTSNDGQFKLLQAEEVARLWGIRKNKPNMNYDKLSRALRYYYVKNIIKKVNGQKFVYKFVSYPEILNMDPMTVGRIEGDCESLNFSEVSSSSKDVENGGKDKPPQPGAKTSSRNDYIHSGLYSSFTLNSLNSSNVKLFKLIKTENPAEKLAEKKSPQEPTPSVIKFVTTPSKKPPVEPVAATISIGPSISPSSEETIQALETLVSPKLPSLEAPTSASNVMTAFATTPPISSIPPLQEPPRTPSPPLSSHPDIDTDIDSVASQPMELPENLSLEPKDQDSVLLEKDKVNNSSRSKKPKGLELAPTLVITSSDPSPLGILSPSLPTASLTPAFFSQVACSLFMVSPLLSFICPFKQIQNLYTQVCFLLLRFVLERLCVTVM
Summary of the method: as §1

ETV2 = biological target: T10, ETV2 (Homo sapiens, UniProt O00321 1-342); details: protein: recombinant; tags: N-terminal GST; dsDNA, one strand shown
T10 sequence: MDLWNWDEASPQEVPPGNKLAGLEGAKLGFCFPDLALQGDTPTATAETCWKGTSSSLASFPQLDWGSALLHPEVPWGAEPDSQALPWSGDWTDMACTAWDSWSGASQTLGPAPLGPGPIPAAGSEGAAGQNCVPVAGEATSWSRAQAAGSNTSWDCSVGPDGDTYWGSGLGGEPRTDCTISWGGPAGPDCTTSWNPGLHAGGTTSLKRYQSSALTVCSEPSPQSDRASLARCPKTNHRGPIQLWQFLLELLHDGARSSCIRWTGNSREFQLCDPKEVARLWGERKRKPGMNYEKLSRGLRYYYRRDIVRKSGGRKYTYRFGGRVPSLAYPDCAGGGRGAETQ
Summary of the method: as §1

ELF3 = biological target: T11, ELF3 (Homo sapiens, UniProt P78545 1-371); details: protein: recombinant; tags: N-terminal GST; dsDNA, one strand shown
T11 sequence: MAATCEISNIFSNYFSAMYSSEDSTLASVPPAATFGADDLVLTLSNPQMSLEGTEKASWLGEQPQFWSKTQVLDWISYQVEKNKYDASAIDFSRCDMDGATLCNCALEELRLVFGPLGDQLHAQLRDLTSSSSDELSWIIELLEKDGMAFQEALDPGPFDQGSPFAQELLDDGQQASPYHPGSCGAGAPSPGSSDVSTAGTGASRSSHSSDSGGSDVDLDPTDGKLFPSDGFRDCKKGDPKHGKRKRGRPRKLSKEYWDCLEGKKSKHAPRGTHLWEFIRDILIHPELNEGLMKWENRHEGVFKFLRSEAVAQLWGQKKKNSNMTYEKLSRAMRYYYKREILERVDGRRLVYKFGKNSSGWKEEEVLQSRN
Summary of the method: as §1

CRX = CRX (Homo sapiens, UniProt O43186 1-299); details: protein: recombinant; tags: N-terminal GST; dsDNA, one strand shown
Summary of the method: as §1

ETV1 = ETV1 (Homo sapiens, UniProt P50549 1-477); details: protein: recombinant; tags: N-terminal GST; dsDNA, one strand shown
Summary of the method: as §1

Chain of HSF1 (Q00613 whole entry): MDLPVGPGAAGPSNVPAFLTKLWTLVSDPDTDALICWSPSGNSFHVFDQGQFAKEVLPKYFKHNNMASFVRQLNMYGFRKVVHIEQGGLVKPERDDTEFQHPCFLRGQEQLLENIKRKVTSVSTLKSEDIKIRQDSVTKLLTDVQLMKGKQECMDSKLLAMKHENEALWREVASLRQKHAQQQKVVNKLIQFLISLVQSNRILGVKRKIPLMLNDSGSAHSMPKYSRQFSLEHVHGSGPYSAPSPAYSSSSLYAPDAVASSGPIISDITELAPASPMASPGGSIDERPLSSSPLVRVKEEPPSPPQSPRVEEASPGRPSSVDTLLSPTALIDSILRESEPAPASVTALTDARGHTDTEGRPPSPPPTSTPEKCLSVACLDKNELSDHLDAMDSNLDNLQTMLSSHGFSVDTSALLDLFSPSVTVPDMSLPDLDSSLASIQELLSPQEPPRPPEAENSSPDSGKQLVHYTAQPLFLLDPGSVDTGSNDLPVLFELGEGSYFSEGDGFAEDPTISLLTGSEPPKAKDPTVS
Chain of SPIB (Q01892 whole entry): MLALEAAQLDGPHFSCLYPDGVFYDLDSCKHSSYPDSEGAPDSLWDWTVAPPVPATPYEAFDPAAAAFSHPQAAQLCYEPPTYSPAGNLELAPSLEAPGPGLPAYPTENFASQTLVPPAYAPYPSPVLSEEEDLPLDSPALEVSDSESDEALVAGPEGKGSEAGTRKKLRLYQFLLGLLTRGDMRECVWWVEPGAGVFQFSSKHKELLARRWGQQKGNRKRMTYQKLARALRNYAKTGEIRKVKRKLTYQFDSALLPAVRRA
Chain of ETV1 (P50549 whole entry): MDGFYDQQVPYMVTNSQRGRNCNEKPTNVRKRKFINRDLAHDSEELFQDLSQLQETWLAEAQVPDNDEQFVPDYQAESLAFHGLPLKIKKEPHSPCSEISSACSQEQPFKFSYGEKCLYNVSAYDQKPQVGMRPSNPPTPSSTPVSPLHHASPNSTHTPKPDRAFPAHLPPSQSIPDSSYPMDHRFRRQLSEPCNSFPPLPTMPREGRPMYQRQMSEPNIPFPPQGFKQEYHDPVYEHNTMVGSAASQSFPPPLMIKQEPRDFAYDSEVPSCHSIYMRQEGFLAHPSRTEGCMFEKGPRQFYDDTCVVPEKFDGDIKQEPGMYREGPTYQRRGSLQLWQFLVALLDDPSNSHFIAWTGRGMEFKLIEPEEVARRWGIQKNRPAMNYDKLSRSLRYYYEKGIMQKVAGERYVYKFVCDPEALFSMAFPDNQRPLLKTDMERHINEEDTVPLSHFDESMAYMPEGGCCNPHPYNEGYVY
Chain of ETV5 (P41161 whole entry): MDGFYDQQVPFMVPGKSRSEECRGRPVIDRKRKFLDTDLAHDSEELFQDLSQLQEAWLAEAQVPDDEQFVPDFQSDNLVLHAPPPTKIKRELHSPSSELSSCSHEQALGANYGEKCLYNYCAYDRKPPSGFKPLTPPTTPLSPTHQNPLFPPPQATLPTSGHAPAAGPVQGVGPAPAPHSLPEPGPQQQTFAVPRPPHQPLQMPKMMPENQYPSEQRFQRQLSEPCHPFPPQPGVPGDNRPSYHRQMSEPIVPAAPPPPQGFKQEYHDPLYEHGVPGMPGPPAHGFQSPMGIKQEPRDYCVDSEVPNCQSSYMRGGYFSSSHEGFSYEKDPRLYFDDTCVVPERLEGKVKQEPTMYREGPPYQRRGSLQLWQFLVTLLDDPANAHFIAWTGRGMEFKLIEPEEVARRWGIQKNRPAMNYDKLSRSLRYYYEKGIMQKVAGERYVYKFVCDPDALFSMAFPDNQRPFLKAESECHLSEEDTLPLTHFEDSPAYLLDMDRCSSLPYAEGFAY
Chain of CRX (O43186 whole entry): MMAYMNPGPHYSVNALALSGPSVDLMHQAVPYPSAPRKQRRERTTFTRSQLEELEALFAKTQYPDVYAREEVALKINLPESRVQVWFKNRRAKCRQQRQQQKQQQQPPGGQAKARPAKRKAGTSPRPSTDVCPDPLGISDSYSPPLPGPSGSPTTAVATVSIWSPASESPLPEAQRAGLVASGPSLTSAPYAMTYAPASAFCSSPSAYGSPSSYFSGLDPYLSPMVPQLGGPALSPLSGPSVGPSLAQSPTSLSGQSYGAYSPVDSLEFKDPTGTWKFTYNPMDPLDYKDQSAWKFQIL
Chain of ELF1 (P32519 whole entry): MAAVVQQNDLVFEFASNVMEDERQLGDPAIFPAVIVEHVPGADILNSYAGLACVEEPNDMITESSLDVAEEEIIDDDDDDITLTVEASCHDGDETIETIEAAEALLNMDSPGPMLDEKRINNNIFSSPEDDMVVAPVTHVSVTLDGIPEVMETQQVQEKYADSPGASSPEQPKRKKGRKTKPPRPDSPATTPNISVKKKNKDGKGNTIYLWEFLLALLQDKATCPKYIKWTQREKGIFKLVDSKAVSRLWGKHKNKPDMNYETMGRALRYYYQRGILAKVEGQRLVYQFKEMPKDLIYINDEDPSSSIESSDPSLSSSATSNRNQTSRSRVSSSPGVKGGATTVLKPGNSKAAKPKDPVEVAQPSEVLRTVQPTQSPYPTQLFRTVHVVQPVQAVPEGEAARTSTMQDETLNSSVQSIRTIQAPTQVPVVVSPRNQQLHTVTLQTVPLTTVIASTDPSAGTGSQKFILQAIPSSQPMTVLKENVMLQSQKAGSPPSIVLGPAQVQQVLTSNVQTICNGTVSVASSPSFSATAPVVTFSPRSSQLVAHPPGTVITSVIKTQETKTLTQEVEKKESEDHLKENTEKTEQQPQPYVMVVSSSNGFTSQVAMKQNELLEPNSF
Chain of ELF4 (Q99607 whole entry): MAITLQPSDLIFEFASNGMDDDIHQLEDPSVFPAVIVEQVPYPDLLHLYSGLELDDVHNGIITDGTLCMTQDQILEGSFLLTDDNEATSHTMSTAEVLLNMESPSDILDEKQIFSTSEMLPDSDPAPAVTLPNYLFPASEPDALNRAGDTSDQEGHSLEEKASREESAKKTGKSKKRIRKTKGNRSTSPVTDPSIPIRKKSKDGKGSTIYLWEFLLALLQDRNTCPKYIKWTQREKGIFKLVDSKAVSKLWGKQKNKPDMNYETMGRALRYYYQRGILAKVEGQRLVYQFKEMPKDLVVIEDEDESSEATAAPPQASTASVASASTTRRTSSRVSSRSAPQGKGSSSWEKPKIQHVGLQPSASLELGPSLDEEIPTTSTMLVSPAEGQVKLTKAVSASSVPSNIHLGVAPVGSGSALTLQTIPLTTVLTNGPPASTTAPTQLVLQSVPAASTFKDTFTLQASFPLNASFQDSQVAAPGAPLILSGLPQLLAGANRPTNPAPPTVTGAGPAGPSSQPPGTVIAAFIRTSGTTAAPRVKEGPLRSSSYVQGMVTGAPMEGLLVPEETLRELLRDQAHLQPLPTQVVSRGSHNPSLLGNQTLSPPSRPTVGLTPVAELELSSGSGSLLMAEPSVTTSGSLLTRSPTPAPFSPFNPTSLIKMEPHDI

## CGCCTT
FLI1
  binding signal: 1.45 fold enrichment (6-mer frequency, TF over GST control)
ELK1
  binding signal: 1.43 fold enrichment (6-mer frequency, TF over GST control)
GABPA
  binding signal: 1.45 fold enrichment (6-mer frequency, TF over GST control)
ERG
  binding signal: 1.44 fold enrichment (6-mer frequency, TF over GST control)
ELF1
  binding signal: 1.44 fold enrichment (6-mer frequency, TF over GST control)
EHF
  binding signal: 1.34 fold enrichment (6-mer frequency, TF over GST control)
SPI1
  binding signal: 1.35 fold enrichment (6-mer frequency, TF over GST control)
SPIB
  binding signal: 1.43 fold enrichment (6-mer frequency, TF over GST control)
ELK3
  binding signal: 1.46 fold enrichment (6-mer frequency, TF over GST control)
FEV
  binding signal: 1.39 fold enrichment (6-mer frequency, TF over GST control)
ETV5
  binding signal: 1.37 fold enrichment (6-mer frequency, TF over GST control)
HSF1
  binding signal: 1.32 fold enrichment (6-mer frequency, TF over GST control)
SPIC
  binding signal: 1.47 fold enrichment (6-mer frequency, TF over GST control)
ELF4
  binding signal: 1.54 fold enrichment (6-mer frequency, TF over GST control)
ELK4
  binding signal: 1.52 fold enrichment (6-mer frequency, TF over GST control)
ETV2
  binding signal: 1.64 fold enrichment (6-mer frequency, TF over GST control)
ELF3
  binding signal: 1.26 fold enrichment (6-mer frequency, TF over GST control)
CRX
  binding signal: 1.38 fold enrichment (6-mer frequency, TF over GST control)
ETV1
  binding signal: 1.38 fold enrichment (6-mer frequency, TF over GST control)
